Reference: PubChem BioAssay (Tox21)
Records with an inconclusive call do not appear. Values without a mark were called inactive. Calls of active or inactive are those of the source. Calls come from the whole dose curve; as a rule, active = well fitted inhibition curve with a large enough effect in the repeat runs; inconclusive = weak or mixed curves; inactive = no such curve, though single readings can be large or run the other way.
% is set by controls: 0 for no effect and ±100 for the full control effect; potency is the fitted concentration of half-maximal effect.

What follows are compounds tested against Cytochrome P450 3A4 (Homo sapiens) (UniProt P08684) (assay: Cytochrome P450 Family 3 Subfamily A Member 4 (CYP3A4) small molecule antagonists: luciferase reporter qHTS assay (AID 1671201; note: nearly all actives have a fitted effect of over 50% in size)). Conditions: P450-Glo CYP3A4 enzyme, luciferin luminescence, 1 h; series mostly up to 115 µM; activity change, negative = inhibition: at the top concentration.
Cytochrome P450 3A4 (Homo sapiens), sequence (P08684 whole entry, looked up): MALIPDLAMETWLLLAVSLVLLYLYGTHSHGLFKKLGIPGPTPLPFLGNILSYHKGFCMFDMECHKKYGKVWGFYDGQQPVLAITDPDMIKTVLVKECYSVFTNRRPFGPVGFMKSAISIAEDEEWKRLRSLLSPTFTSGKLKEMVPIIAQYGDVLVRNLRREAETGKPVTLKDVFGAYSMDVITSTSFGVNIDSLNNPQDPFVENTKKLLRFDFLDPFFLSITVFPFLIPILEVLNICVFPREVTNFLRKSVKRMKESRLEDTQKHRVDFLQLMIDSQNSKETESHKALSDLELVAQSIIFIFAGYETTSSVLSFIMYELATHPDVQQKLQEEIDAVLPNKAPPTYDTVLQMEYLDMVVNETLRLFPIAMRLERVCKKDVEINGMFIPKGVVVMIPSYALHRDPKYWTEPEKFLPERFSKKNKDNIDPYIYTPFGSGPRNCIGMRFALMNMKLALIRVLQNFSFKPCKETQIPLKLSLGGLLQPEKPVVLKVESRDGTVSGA
Description: National Center for Advancing Translational Sciences [NCATS]
U.S. Environmental Protection Agency [EPA]
National Institutes of Environmental Health Sciences [NIEHS]
National Toxicology Program [NTP]
U.S. Food and Drug Administration [FDA]
Cytochrome P450 (CYP) enzymes are membrane-bound hemeproteins that play a key role in metabolism of drugs and xenobiotics. Evaluation of the effect of chemicals on CYP isozymes is useful to minimize the adverse drug reactions and toxicities in drug development process. Tox21 chemicals were tested for their effect on CYP enzyme activities by using P450-Glo (TM) screening systems (Promega Corporation, Madison, WI). These systems provide a luminescent method containing proluciferin substrates and are converted to luciferin products by CYP isozymes. The luciferin products formed are detected with a luciferin detection reagent, and the amount of light produced is proportional to CYP activity. P450-Glo (TM) CYP3A4 screening system (Catalog. No. V9910) was used to detect the compounds that interfere in CYP3A4 activity. The positive control compound used for CYP3A4 assay is ketoconazole (Sigma-Aldrich, St. Louis, MO).
Tox21 Assay Protocol Summary:
Two ul of enzyme-substrate mix was dispensed into medium binding white/solid 1536-well plates (Greiner Bio-One North America Inc., Monroe, NC) using a BioRaptr Flying Reagent Dispenser (FRD, Beckman Coulter, Brea, CA). Compounds dissolved in DMSO and positive control (ketoconazole) were transferred to the assay plates at 23 nl using a Pintool station (Wako, San Diego, CA). The assay plates were incubated at room temperature for 10 min. Then 2 ul of NADPH regeneration solution was added to each well of the assay plates using an FRD and incubated at room temperature for 1 h. The reaction was stopped by adding 4 ul of detection reagent using an FRD and after 20 min incubation at room temperature the luminescence signal was measured using a ViewLux plate reader (Perkin Elmer, Shelton, CT). Data were expressed as relative luminescence units.
In the case of CC(C)COP(=O)(OCC(C)C)OCC(C)C, the “activity change, negative = inhibition” value is reported as -9.98%. For CCCCc1ccc(O)cc1, the “activity change, negative = inhibition” value was 6.93%. Cc1cc(C)nc(Nc2ccccc2)n1 was tested, and the “activity change, negative = inhibition” value was 8.34%. With CC(C1CC1)C(O)(Cn1cncn1)c1ccc(Cl)cc1 (stereo not given) the Potency was 888 nM (active). For CCS(=O)(=O)CCSP(=O)(OC)OC, the “activity change, negative = inhibition” value was 2.82%. In the case of CCOP(=O)(OCC)OP(=O)(OCC)OCC, the “activity change, negative = inhibition” value is reported as -2.73%. For CCC(=O)c1ccccc1, the “activity change, negative = inhibition” value was 5.67%. CCCCOC(=O)c1ccccc1N was tested, and the “activity change, negative = inhibition” value was -22.2%. With O=P(O)(Oc1ccccc1)Oc1ccccc1 the “activity change, negative = inhibition” value was 8.77%. For CCOP(=O)(N=C1SCCS1)OCC, the “activity change, negative = inhibition” value was 0.17%. For CNCC(=O)c1ccc(O)c(O)c1, the “activity change, negative = inhibition” value was -9.49% [at 52.9 µM]. CCOc1nc(C(Cl)(Cl)Cl)ns1 was tested, and the “activity change, negative = inhibition” value was 10.3%. For Cc1ncsc1CCCl, the “activity change, negative = inhibition” value was 37.6% [at 52.9 µM]. N#CCBr was tested, and the “activity change, negative = inhibition” value was 0.0942%. COC(=O)C1=CCCN(C)C1 was tested, and the “activity change, negative = inhibition” value was 0.371% [at 52.9 µM]. For N#Cc1ccncc1, the “activity change, negative = inhibition” value was 0.57%. With CCCCOP(=O)(O)OCCCC the “activity change, negative = inhibition” value was 11.6%. In the case of COC(=O)c1ccccc1S(=O)(=O)NC(=O)N(C)c1nc(C)nc(OC)n1, the “activity change, negative = inhibition” value is reported as 0.738%. With C[C@]1(O)CC[C@H]2[C@@H]3CCC4=CC(=O)CC[C@]4(C)[C@@]3(F)[C@@H](O)C[C@@]21C the “activity change, negative = inhibition” value was -14.4%. With O=C(CCCN1CCC(n2c(=O)[nH]c3ccccc32)CC1)c1ccc(F)cc1 the “activity change, negative = inhibition” value was 2.59% [at 52.9 µM]. In the case of ClCCCN1CCN(c2cccc(Cl)c2)CC1, the “activity change, negative = inhibition” value is reported as 99.5% [at 52.9 µM]. With Cc1ncc(CNC(=O)N(CCCl)N=O)c(N)n1 the “activity change, negative = inhibition” value was 7.91% [at 52.9 µM]. For CCOP(=S)(Oc1cnc(C(C)(C)C)nc1)OC(C)C (stereo not given), the Potency was 1590 nM (active). In the case of CC1CCCCC1NC(=O)Nc1ccccc1 (stereo not given), the Potency is reported as 11200 nM (active). With ClC(Cl)(Cl)C(Cl)(Cl)Cl the “activity change, negative = inhibition” value was 10.5%. For CC(CCc1ccccc1)NC(C)C(O)c1ccc(O)cc1 (stereo not given), the “activity change, negative = inhibition” value was 82.8% [at 52.9 µM]. CC(Oc1ccc(Oc2ncc(C(F)(F)F)cc2Cl)cc1)C(=O)O (stereo not given) was tested, and the “activity change, negative = inhibition” value was 26%. For N#CCNCC#N, the “activity change, negative = inhibition” value was 0.0182%. With CSc1nc(N=[N+]=[N-])nc(NC(C)C)n1 the “activity change, negative = inhibition” value was 21.1%. With N#CC(CCc1ccc(Cl)cc1)(Cn1cncn1)c1ccccc1 (stereo not given) the Potency was 63.3 nM (active). OCCBr was tested, and the “activity change, negative = inhibition” value was 0.19%. In the case of NC1=NC(=O)C(c2ccccc2)O1 (stereo not given), the “activity change, negative = inhibition” value is reported as 22.2% [at 52.9 µM]. In the case of O=NN1CCN(N=O)CC1, the “activity change, negative = inhibition” value is reported as 9.47%. For COC(=O)COc1ccc(Cl)cc1Cl, the “activity change, negative = inhibition” value was 76.8%. N#Cc1c(Cl)cccc1Cl was tested, and the “activity change, negative = inhibition” value was 65.4%. COc1cc(OC)nc(NC(=O)NS(=O)(=O)c2ncccc2OCC(F)(F)F)n1 was tested, and the “activity change, negative = inhibition” value was -19.7%. C[C@H]1CCC[C@H](O)CCCCCc2cc(O)cc(O)c2C(=O)O1 was tested, and the Potency was 715 nM (active). CNC(=O)O/N=C(\C)SC was tested, and the “activity change, negative = inhibition” value was 3.28%. In the case of Cc1cccc(C#N)c1, the “activity change, negative = inhibition” value is reported as 0.718%. With O=[N+]([O-])c1cc(Cl)c(Cl)c(Cl)c1 the “activity change, negative = inhibition” value was 5.5%.
